Screens as filed in PubChem.
TrxR1 inh = qHTS Assay for Inhibitors of Mammalian Selenoprotein Thioredoxin Reductase 1 (TrxR1): qHTS | Thioredoxin reductase 1, cytoplasmic (Rattus norvegicus), O89049 | recombinant rTrxR1, NADPH fluorescence consumption, selenite substrate | Potency, µM (highest dose often 114 µM), most hits filed as inhibitors | 390,000 compounds, 1% hits; note: nearly all actives have a fitted effect of over 65% in size
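Rat TrxR1 (90 nM in the dispensed reagent) was pre-reduced with 400 uM NADPH for 5 min at room temperature, then incubated with compound for 15 min. After 400 uM selenite was added, NADPH fluorescence (Ex 340/Em 450 nm) was followed for 8 min.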
IDH1 R132H inh = qHTS for Inhibitors of mutant isocitrate dehydrogenase 1 (IDH1): qHTS; AID 602179, 2012; Isocitrate dehydrogenase [NADP] cytoplasmic (Homo sapiens), O75874; Potency, µM (titrated, usually from 76.6 µM), hits mostly inhibitors; 390,000 compounds, 0.093% hits; IDH1-R132H enzyme, NADPH consumption, diaphorase/resazurin fluorescence; note: nearly all actives have a fitted effect of over 65% in size
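IDH1-R132H (0.5 ug/mL) preincubated 30 min with compound, then NADPH (0.016 mM) and alpha-KG (2 mM) added; 80 min at RT, pH 7.5. Remaining NADPH coupled via diaphorase/resazurin to fluorescence (540/590 nm); concentration-response curves normalized to no-enzyme control.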
GLS inh = qHTS for Inhibitors of Glutaminase (GLS); Glutaminase kidney isoform, mitochondrial (Homo sapiens), O94925; GLS enzymatic activity, qHTS titration; Potency, µM (series often up to 45.5 µM), usual class: inhibitors; 410,000 compounds, 0.21% hits; AID 624170, 2012
Target sequence (O94925 whole entry, looked up, canonical isoform): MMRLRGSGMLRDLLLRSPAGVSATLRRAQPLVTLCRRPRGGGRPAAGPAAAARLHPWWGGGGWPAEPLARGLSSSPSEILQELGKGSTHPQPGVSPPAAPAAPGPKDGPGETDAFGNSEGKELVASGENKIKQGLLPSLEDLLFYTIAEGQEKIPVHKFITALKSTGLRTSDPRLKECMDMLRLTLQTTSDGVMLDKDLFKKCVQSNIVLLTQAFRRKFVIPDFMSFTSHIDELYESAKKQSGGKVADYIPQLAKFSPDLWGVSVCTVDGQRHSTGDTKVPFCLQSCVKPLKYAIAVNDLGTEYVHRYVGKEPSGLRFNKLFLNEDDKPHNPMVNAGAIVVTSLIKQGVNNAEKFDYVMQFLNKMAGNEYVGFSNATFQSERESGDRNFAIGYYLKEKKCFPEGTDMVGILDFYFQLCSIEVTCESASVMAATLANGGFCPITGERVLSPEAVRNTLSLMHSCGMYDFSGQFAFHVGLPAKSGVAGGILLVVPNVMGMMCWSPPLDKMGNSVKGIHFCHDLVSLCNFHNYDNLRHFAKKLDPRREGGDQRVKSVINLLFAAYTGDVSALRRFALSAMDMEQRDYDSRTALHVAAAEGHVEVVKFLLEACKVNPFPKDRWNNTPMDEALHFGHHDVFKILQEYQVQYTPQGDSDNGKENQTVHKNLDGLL
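Coupled fluorescence readout: glutamate oxidase/HRP/Amplex Red detect glutamate formed by hKGA from L-glutamine (1 mM solution added). Buffer 45 mM KH2PO4 pH 8.2, 0.02% Tween-20; reads at t0 and 30 min RT.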
TrxR1 substrate = qHTS Assay for Substrates of Mammalian Selenoprotein Thioredoxin Reductase 1 (TrxR1): qHTS. Thioredoxin reductase 1, cytoplasmic (Rattus norvegicus), O89049. purified TrxR1 substrate turnover, NADPH consumption readout. Potency, µM (titrated, usually from 114 µM). 390,000 compounds, 0.01% hits; note: nearly all actives have a fitted effect of over 50% in size
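Rat TrxR1, dispensed at 90 nM, was prereduced with 400 uM NADPH (final) for 5 min at ~22 deg C, then incubated with compound 15 min before 400 uM selenite. A first-read NADPH fluorescence drop versus no-compound background flagged substrates.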
A number is an active result; . = inactive; ? = inconclusive; / = no result shown; ! = not confirmed by another sample; [ ] = another dose, or the depositor's remark. An excerpt weighted towards active compounds, which were near 1.2% of everything screened. Calls come from the whole dose curve; as a rule, active = well fitted curve in the direction sought with a large enough effect; inconclusive = small, poorly fitted or top-dose-only effect, or another doubt; inactive = no such curve, though single readings can be large; an effect the other way counts as inactive or inconclusive.

SMILES	TrxR1 inh	IDH1 R132H inh	GLS inh	TrxR1 substrate
C[C@@H]1CC2[C@@H]3C[C@H](F)C4=CC(=O)C(Cl)=C[C@]4(C)[C@@]3(F)[C@H](O)C[C@]2(C)[C@@]1(O)C(=O)CO (stereo partly drawn)	/	/	.	/
CO[C@]1(NC(=O)Cc2cccs2)C(=O)N2C(C(=O)O)=CC(COC(N)=O)S[C@H]21 (stereo partly drawn)	/	/	.	/
COc1ccc(CCN2CC(C(=O)N(C)Cc3ccc(C)o3)CCC2=O)cc1 (stereo not drawn)	50.1µM	.	.	.
NC[C@@H]1O[C@@H](O[C@H]2[C@@H](O)[C@H](O[C@@H]3[C@@H](O)[C@@H](N)C[C@H](N)[C@H]3O[C@H]3O[C@H](CN)[C@@H](O)[C@@H](O)[C@H]3N)O[C@H]2CO)[C@H](N)[C@@H](O)[C@@H]1O	/	/	.	/
O=[N+]([O-])c1cc([N+](=O)[O-])c2cc3ccccc3nc2c1	44.7µM	.	.	.
CCOC(=O)C1CCC(CN(Cc2ccc(OC)cc2)S(=O)(=O)c2ccc(F)c(C(=O)Nc3ccc(C)c(C)c3)c2)CC1 (stereo not drawn)	.	.	.	.
Cc1ccc(C2C=C(c3ccc(Cl)cc3)Nc3nc(NC(=O)c4ccco4)nn32)cc1 (stereo not drawn)	40µM	.	.	.
CCC(NC(C)C)C(O)c1ccc(O)c(O)c1 (stereo not drawn)	?	.	.	.
CCOc1ccc(CNC(=O)c2ccc3c(Cl)c4c(nc3c2)CCCC4)cc1	.	.	.	.
COCC(C)NC(=O)CCS(=O)(=O)c1nc(-c2ccc(OC)cc2)cc(C(F)(F)F)n1 (stereo not drawn)	56.2µM	.	.	.
COc1ccc(-c2cc(C(F)F)n3ncc(C(=O)Nc4cc(C)on4)c3n2)cc1	.	.	0.71µM	.
COc1ccc(CNC(=O)C2CCC(=O)N(CC3CCCCC3)C2)cc1 (stereo not drawn)	.	.	.	.
CCN1C(C(=O)c2ccccc2)=C(OC(=O)C(C)C)c2ccccc2S1(=O)=O	.	.	.	.
COc1cc(C2c3c(-c4ccccc4O)n[nH]c3C(=O)N2CCO)ccc1OCC(C)C (stereo not drawn)	.	.	.	.
O=C(c1ccc(-c2ccc([N+](=O)[O-])cc2)o1)N1CCN(S(=O)(=O)c2cccs2)CC1	45µM	.	.	.
COc1cc(/C=N/NC(=O)c2cc(-c3ccccc3Cl)nc3ccccc23)cc(OC)c1O	.	.	.	.
O=C(C[N+]1(CC(O)c2ccccc2)CCOCC1)c1ccccc1 (stereo not drawn)	.	/	/	.
CCOC(=O)CNC(=O)CN1CCCN(S(=O)(=O)c2ccc(Br)s2)CC1	16µM	.	.	.
COc1cc(C2C(C(=O)Nc3ccccc3C)=C(C)Nc3ncnn32)ccc1OCC(N)=O (stereo not drawn)	.	.	.	.
COC(=O)c1ccc2c(c1)C(C)(C)C(/C=C/c1ccc(O)cc1)=[N+]2C	56.2µM	?	.	.
CSc1ccc(NC(=O)CC(C)=O)cc1	?	.	.	.
CCCCCCNC(=O)c1cc(-c2ccco2)nc2ccccc12	3.5µM	.	?	.
O=[N+]([O-])c1ccc(/C=N/NC(=S)Nc2ccccc2)o1	17.8µM	.	.	.
Oc1ccc(NCc2ccc(OCc3ccccc3Cl)cc2)cc1	45µM	.	.	.
Cc1cc(F)ccc1S(=O)(=O)N(C(=O)c1ccncc1)c1ccc(OC(=O)c2ccncc2)cc1	.	.	.	.
SMILES	TrxR1 inh	IDH1 R132H inh	GLS inh	TrxR1 substrate
O=C(CCS(=O)(=O)c1ccc(Br)cc1)Nc1ccc(F)cc1F	.	.	.	.
COc1ccc(C2C=C(c3ccccc3)Nc3nnnn32)cc1 (stereo not drawn)	.	.	.	.
Cc1occc1C(=O)NCc1cccc(CNC(=O)c2ccoc2C)c1	8.9µM	.	.	.
O=S(=O)(CCN1CCCCC1)Oc1ccc(Cl)cc1Cl	0.89µM	.	.	.
O=c1oc2c(O)c(O)cc3c(=O)oc4c(O)c(O)cc1c4c23	.	.	2.82µM!	.
Cn1nnnc1Sc1ncnc2scc(-c3ccc[nH]3)c12	50.1µM	/	.	.
Cc1cc(C)c(S(=O)(=O)NCC(c2ccco2)S(=O)(=O)c2ccccc2)c(C)c1 (stereo not drawn)	.	.	.	.
COc1cc(Nc2c(C#N)cnc3cc(OCCCN4CCN(C)CC4)c(OC)cc23)c(Cl)cc1Cl	/	/	.	/
CCOC(=O)N1CCN(C(=O)C2CCN(C(=O)c3ccccc3C)CC2)CC1	2.51µM	.	?	.
CC(C)(C)C(=O)Nc1ccc2c(c1)C(=O)C(=O)c1ccccc1-2	6.3µM	/	/	3.2µM
O=C(N/N=C/c1ccc([N+](=O)[O-])o1)c1ccccc1NS(=O)(=O)c1cccs1	39.8µM	.	.	.
CC(NC(=O)c1ccc(F)cc1)c1nc2ccccc2[nH]1 (stereo not drawn)	.	.	.	.
COc1ccc(CCN2CC(C(=O)N(C)Cc3ccccn3)CCC2=O)cc1 (stereo not drawn)	/	.	.	/
CC(=O)OCCCNc1cc(Sc2ccc(C)cc2)c2nonc2c1[N+](=O)[O-]	11µM	.	.	.
O=C(Nc1cccc(Cl)c1Cl)c1cc(S(=O)(=O)N2CCCc3ccccc32)ccc1F	.	.	.	.
O=C(O)Cc1c[nH]c2ccc(O)cc12	10.6µM!	.	.	.
O=C(CC1SC(=O)N(c2ccccc2)C1=O)Nc1cccc2ccccc12 (stereo not drawn)	?	.	10µM	.
Cc1ccccc1-c1nc(CS(=O)(=O)CC(=O)NCCCN2CCOCC2)c(C)o1	.	.	.	.
Cc1ccc(N2C(=O)CSCC2=O)cc1	.	.	.	.
C1=C(c2ccccc2)Nc2nnnn2C1	79µM	.	.	.
CC(=O)OCCCNc1cc(Sc2nc3ccccc3s2)c2nonc2c1[N+](=O)[O-]	0.32µM	.	?	.
O=S1(=O)CCO[C@H]2CCCC[C@@H]2N1Cc1ccccc1Br	.	/	/	.
COc1ccc(C(=O)CSc2nnc(-c3ccco3)n2C)cc1	?	.	.	.
CCCn1c2ccccc2c2cnn(CC(=O)Nc3ccc(C)cc3Br)c(=O)c21	.	.	.	.
COc1ccc2[nH]c(=O)cc(C(=O)O)c2c1	.	.	14µM	.
SMILES	TrxR1 inh	IDH1 R132H inh	GLS inh	TrxR1 substrate
Cc1ccc(NC(=S)N/C(=N/S(=O)(=O)c2ccccc2)c2ccccc2)cc1	6.31µM	.	.	.
Cc1ccc(CN2CCN(C3CCN(C(=O)Nc4ccccc4C(F)(F)F)CC3)C(=O)C2=O)cc1	.	.	.	.
Cc1ccc(N2CC(NC(=O)C3CCCC3)CC2=O)cc1 (stereo not drawn)	.	.	.	.
O=C(NC(N1CCCC1)C(Cl)(Cl)Cl)c1ccccc1 (stereo not drawn)	31.6µM	.	.	.
Cc1ccc(Cl)cc1N1CCN(C(=O)Cc2c(C(=O)O)c(C)cn2C)CC1	.	.	.	.
CC(=O)OCCNc1cc(Sc2nc3ccccc3[nH]2)c2nonc2c1[N+](=O)[O-]	.[11.4 µM]	.	?	.
Cc1cc(C)c(S(=O)(=O)N2CCC(N3CCN(Cc4ccccc4)C(=O)C3=O)CC2)c(C)c1	.	.	.	.
O=C(O)c1cc(O)c2c(c1)C(=O)c1cc(O)cc(O)c1C2=O	.	.	17.8µM	.
CCOC(=O)c1cc(-c2ccccc2)n(CC(=O)NC2CCC(C)CC2)c1C (stereo not drawn)	.	.	.	.
Cc1cc(-c2ccc(C)c(S(=O)(=O)N3CCN(c4cccc(C(F)(F)F)c4)CC3)c2)on1	.	.	.	.
COCC(=O)Nc1nc2n(n1)C(c1ccc(Cl)cc1)CC(c1ccc(OC)cc1)N2 (stereo not drawn)	17.8µM	.	.	.
Cc1ccc(CNC(=O)C2CCC(=O)N(CC3CCCCC3)C2)o1 (stereo not drawn)	50µM	.	.	.
Cc1ccc(S(=O)(=O)CCC(=O)N2CCN(c3ccc([N+](=O)[O-])cc3)CC2)cc1	28.2µM	.	.	.
CC(C)C[C@@H](NC(=O)[C@H](Cc1ccccc1)NC(=O)c1cnccn1)B(O)O	/	/	.	/
